SW480 rerep: induces DNA re-replication in SW480 colon adenocarcinoma cells. SW480 DNA re-replication, Hoechst DNA content imaging, 48 h. Potency, µM (series often up to 46.1 µM), for the others: at the top dose re-replication activation, most hits filed as activators. actives 1.8% (n = 340,000). AID 624297; also: potency is read from the fitted curve at half-maximal effect; % of control where 0% means no effect; nearly all actives have a fitted effect of over 55% in size
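Readout is total intensity of Hoechst-stained nuclei, excited at 405 nm and collected at 500-530 nm. Compound treatment lasted 48 hr at 37 C in 5% CO2 before staining.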
KB-3-1 tox: KB-3-1 parental cell cytotoxicity; KB-3-1 viability, CellTiter-Glo ATP luminescence, 72 h; Potency, µM (doses to about 46.1 µM), usual class: cytotoxic; actives 1.4% (n = 400,000); AID 1347075; also: potency is read from the fitted curve at half-maximal effect; % is scaled to controls: 0 for no effect and ±100 for the full control effect; nearly all actives have a fitted effect of over 60% in size
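72 h, 37 °C compound treatment of KB-3-1 parental cells; CellTiter-Glo added, 10 min, luminescence read. Data corrected against DMSO-only plates and normalized before curve fitting.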
D3 antag: antagonists of human D3 dopamine receptor | P35462 | D3R cells, DiscoveRx beta-arrestin luminescence, antagonist mode; active compounds read low | max response, negative = inhibition, % | actives 2.5% (n = 360,000) | AID 652054; in the data active = max response below about -50%; inconclusive = no clear call, values can overlap the other calls; also: % is scaled to controls: 0 for no effect and ±100 for the full control effect
Target sequence (P35462 whole entry, looked up): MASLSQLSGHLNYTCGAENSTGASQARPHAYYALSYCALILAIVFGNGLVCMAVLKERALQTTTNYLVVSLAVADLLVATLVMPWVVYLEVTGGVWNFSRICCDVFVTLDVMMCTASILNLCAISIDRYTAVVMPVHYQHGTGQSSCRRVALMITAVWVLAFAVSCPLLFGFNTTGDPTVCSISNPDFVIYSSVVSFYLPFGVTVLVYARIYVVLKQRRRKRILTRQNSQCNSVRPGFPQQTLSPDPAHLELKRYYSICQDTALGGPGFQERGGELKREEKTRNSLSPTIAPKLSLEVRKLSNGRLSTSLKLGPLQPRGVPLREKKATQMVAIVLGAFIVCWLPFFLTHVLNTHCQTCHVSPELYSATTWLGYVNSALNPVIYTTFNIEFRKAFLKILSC
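Cells expressing the human receptor were seeded at 1500 cells/well, incubated overnight at 37 degrees C in 5% CO2, then exposed to library compounds with dopamine controls for 90 minutes at 37 degrees C before luminescent detection.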
MCF10A rerep: induces DNA re-replication in MCF 10a normal breast cells; MCF 10A DNA re-replication, Hoechst nuclear intensity, 48 h; Potency, µM (titrated, usually from 46.1 µM), for inactives: at the top dose activity, positive = re-replication, actives largely listed as activators; actives 2.9% (n = 350,000); AID 624296; also: potency is read from the fitted curve at half-maximal effect; % of control where 0% means no effect; nearly all actives have a fitted effect of over 50% in size
KB-V1 MDR tox: KB-V1 MDR subline cytotoxicity | actives 3.4% (n = 400,000) | KB-V1 MDR cells viability, CellTiter-Glo, 72 h | Potency, µM (doses to about 46.1 µM), hits mostly cytotoxic; also: potency is read from the fitted curve at half-maximal effect; % is scaled to controls: 0 for no effect and ±100 for the full control effect; nearly all actives have a fitted effect of over 60% in size
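In this primary screen, KB-V1 cells overexpressing P-gp are incubated with library compounds (lowest to highest concentration) for 72 h at 37 degrees C before a luminescent ATP viability read.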
D3 ag: D3 dopamine receptor (human) agonism; AID 652048; P35462; D3R DiscoveRx beta-arrestin cells, luminescence, 90 min; max activation, %; actives 0.58% (n = 410,000); in the data active = max activation above about 30%; also: 0% is about no effect
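Agonist mode: compounds and dopamine controls were applied to plated cells for 90 min at 37 degrees C after an overnight attachment at 1500 cells/well. Luminescent read-out followed 30 - 60 minutes at room temperature with DiscoveRx detection reagent.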
* marks the source's active call; other numbers are inactive results; i = inactive; ? = inconclusive; · = no result shown; [ ] = dose if it differs, or a comment. Rows were chosen to be rich in hits. Some 8.9% of all compounds tested hit in one or more screens of this group. Unless noted, calls follow the shape of the dose curve; as a rule, active = well fitted curve in the direction sought with a large enough effect; inconclusive = small, poorly fitted or top-dose-only effect, or another doubt; inactive = no such curve, though single readings can be large; an effect the other way counts as inactive or inconclusive.

SMILES	SW480 rerep	KB-3-1 tox	D3 antag	MCF10A rerep	KB-V1 MDR tox	D3 ag
CCOC(=O)c1c(NC(=O)COC(=O)Cn2cnc3ccccc32)sc2c1CCC(C)C2 (configuration not stated)	-2%	i	0	17%	i	12
CC(CCc1ccc(O)cc1)NC1c2ccccc2-c2ccccc21 (configuration not stated)	15%	i	6	12%	i	-6
FC(F)(F)c1ccc(Cl)c(NC(=S)N/N=C/c2ccccc2Cl)c1	24%	i	-66*	-1%	?	-1
O=C(NCCN1CCCC1)c1ccc(Cl)cc1	-152%	i	-98*	0%	i	-11
O=S(=O)(c1ccc(Cl)cc1)N(CCCN1CCOCC1)Cc1cccs1	-36%	i	-80*	8%	i	-7
O=C(N/N=C/c1ccc[nH]1)c1sc2ccccc2c1Cl	-3%	i	-65*	14%	i	-30
FC(F)(Cl)c1nnc2ccc(Cl)nn12	?	6.5µM*	-17	?	?	-9
CCCNC(=O)c1cc(C2CCCCN2S(C)(=O)=O)on1 (configuration not stated)	·	i	-91*	·	i	-26
CCOc1ccc(OCC)c(Nc2ccc3cc(S(=O)(=O)N4CCCC4)ccc3n2)c1	·	i	·	·	i	7
COc1ccc(CCNC(=O)Cc2c(C)c3cc4c(C)coc4cc3oc2=O)cc1OC	·	·	·	·	·	2
CN(C)CC(C)(C)CNC(=S)Nc1ccc(S(=O)(=O)N2CCOCC2)cc1	26µM*	i	-20	7%	?	-7
CCOc1ccc(-n2c(=O)c3sc4ccccc4c3n(Cc3cccc(C)c3)c2=O)cc1	·	i	·	·	i	-12
COc1cnc(-c2ccccn2)nc1Oc1cccc(Cl)c1	3%	i	-22	1%	6.5µM*	-9
CSc1nnc(C2CCCN2)n1C (configuration not stated)	0%[9.22 µM]	i	-54*	8%	i	-4
COc1cc(/C=N/NC(=O)c2ccccc2O)ccc1OCC(=O)Nc1ccccc1	-5%	i	0	?	i	6
COc1ccc(C(=O)NNC2=Nc3cccc4cccc2c34)cc1	7%	i	-68*	?	?	-12
Cc1ccc(C2=CN(Cc3ccccc3)CCC2=O)cc1	-25%[9.22 µM]	i	-12	-3%	i	-8
N#CCSc1nc2ccc(N3CCCCC3)cc2c(=O)n1Cc1ccccc1	21µM*	i	-27	16µM*	?	0
Cc1ccc(-n2ncc(C#N)c2/N=C/N2CCN(C)CC2)cc1	-5%[9.22 µM]	i	-76*	-3%	i	2
CCOC(=O)CC1(CCc2ccccc2)Oc2ccccc2N1S(=O)(=O)c1ccc(C)cc1 (configuration not stated)	·	18µM*	7	·	?	6
CN(C)CC/C=C1\c2ccccc2Sc2cc(F)c(Cl)cc21	?	i	-81*	23%	?	-42
CCc1ccc(Nc2ncc3c(n2)CC(c2ccc(OC)cc2)CC3=O)cc1 (configuration not stated)	21µM*	?	?	18µM*	i	2
CCOc1ccc(C(=O)NCCN2CCCC2)cc1	-9%	?	-58*	4%	i	-10
Cc1noc(C)c1S(=O)(=O)N1CCCC(C(=O)N2CCC(C)CC2)C1 (configuration not stated)	1%	i	5	1%	i	3
CCOC(=O)c1c(NC(=O)CSc2nnc(-c3c[nH]c4ccccc34)n2CCOC)sc2c1CCCC2	?	18µM*	14	15%	i	2
SMILES	SW480 rerep	KB-3-1 tox	D3 antag	MCF10A rerep	KB-V1 MDR tox	D3 ag
CC(C)(C)c1ccc(C(=O)N2CCC(=O)N([C@H](COCc3ccccc3)Cc3ccccc3)CC2)cc1	·	i	43	·	i	6
COCC(=O)Nc1c(I)c(C(=O)NC[C@@H](O)CO)c(I)c(C(=O)N(C)C[C@@H](O)CO)c1I	-9%[20.6 µM]	·	·	-6%[20.6 µM]	·	·
CN(C(=O)c1cc2c(s1)-c1ccc(Cl)cc1SC2)c1cccc(C(F)(F)F)c1	·	i	·	·	i	3
O=C(/C=C/c1ccco1)Nc1nc(-c2ccccn2)cs1	?	i	-5	137%	i	-1
Cc1ccc(-c2cc(C(=O)NCC(c3ccccc3)N(C)C)c3ccccc3n2)o1 (configuration not stated)	26µM*	i	-5	?	i	-11
CC(=O)Nc1cnc(/C=C\CCCO)cn1	·	i	-8	·	i	-7
CN(C)c1ccc(Cc2cc3c(O)ccc(O)c3cc(Cc3ccc(N(C)C)cc3)c2=O)cc1	?	?	-51*	?	i	-2
Cc1ccccc1CSc1cn(CC(=O)N2CCCC2)c2ccccc12	·	·	·	·	·	-14
Cc1ccccc1NC(=S)NCC(c1cccnc1)N(C)C (configuration not stated)	0%	i	1	-7%	i	2
CC(=O)Nc1ccccc1-c1nc2ccccc2n(Cc2cccc(Br)c2)c1=O	·	·	·	·	·	1
c1ccc(CCCCNCC2COc3ccccc3O2)cc1 (configuration not stated)	4%	i	-91*	11%	i	-8
O=C(Cn1ncc(Cl)c(Cl)c1=O)Nc1ccc2c(c1)OCO2	-2%	?	?	0.73µM*	?	-16
O=C(Cn1ncc2c3ccccc3n(Cc3ccccc3)c2c1=O)NCc1ccccc1	·	i	·	·	i	2
Cc1cc(=O)n(CCO)c(O)c1C#N	-4%	i	-23	2%	i	-3
CCOC(=O)c1c(NC(=O)CSc2nnc(-c3c[nH]c4ccccc34)n2C)sc2c1CCCC2	3%	?	17	22%	i	7
CC(C)(C)n1cnc2cc(NCc3ccccc3Cl)ccc21	·	i	·	·	i	-19
CC(c1ccccc1)c1nnc(NC(=O)c2ccc3c(c2)OCO3)s1 (configuration not stated)	15µM*	?	11	?	15µM*	-1
COc1ccc(C(=O)Nc2ncc3c(n2)CC(C)CC3=O)cc1 (configuration not stated)	-13%	i	14	-5%	i	1
COc1cc(OC)cc(C(=O)Nc2ccc(N3CCN(C(=O)c4cccs4)CC3)cc2)c1	?	7.3µM*	-4	18µM*	8.2µM*	2
CC1(c2ccc3c(c2)OCO3)NC(=O)N(CC(=O)Nc2ccccc2[N+](=O)[O-])C1=O (configuration not stated)	-2%	i	-12	-1%	15µM*	9

Screening results (PubChem BioAssay)
